About 8,000 (2.5%) of roughly 320,000 compounds were called active. Cut-off read from the data, not from the text of the source: active = activation above about 47%; inactive = the rest. What follows is part of a selection rich in actives, with near analogues and random picks from the rest.

This assay deals with Aryl hydrocarbon receptor (Homo sapiens) (UniProt P35869). Description: AHR activators, primary screen, cell-based, luminescence, luciferase reporter, human (AID 2796).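 Note: 0% = vehicle wells and 100% = reference agonist.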 As to conditions: AHR-responsive luciferase reporter cells, at 5 µM, hits give high values.
Aryl hydrocarbon receptor (Homo sapiens), sequence (P35869 whole entry, looked up): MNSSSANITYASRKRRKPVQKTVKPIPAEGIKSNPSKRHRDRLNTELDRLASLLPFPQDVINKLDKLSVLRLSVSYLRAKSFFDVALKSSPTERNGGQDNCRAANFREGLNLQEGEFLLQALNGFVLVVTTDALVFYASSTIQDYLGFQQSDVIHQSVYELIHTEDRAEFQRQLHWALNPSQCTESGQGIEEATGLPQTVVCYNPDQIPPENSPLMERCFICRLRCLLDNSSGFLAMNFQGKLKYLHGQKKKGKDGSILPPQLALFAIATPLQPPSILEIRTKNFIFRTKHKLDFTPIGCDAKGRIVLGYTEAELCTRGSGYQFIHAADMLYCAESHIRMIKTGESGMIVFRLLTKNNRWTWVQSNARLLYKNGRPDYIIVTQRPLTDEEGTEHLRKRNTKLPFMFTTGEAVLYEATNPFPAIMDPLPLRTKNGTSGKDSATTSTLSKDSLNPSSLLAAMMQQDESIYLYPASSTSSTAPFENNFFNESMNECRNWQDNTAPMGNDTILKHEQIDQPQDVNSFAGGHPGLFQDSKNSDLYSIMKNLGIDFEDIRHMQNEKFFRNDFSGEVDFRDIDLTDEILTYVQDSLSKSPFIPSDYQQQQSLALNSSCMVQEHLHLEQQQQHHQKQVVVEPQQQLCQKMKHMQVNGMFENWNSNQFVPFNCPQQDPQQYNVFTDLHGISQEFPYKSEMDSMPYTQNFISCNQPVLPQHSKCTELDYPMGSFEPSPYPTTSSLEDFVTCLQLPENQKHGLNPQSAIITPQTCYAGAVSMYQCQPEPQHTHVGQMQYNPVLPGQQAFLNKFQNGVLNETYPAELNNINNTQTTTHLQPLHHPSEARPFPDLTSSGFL
Consider `O=C(Nc1sc2c(c1C(=O)O)CCC2)c1ccccc1F`, for which the activation was 13.6% (inactive).
To `CCOC(=O)c1ccc(NC(=O)Cc2cccs2)cc1` belongs 0.34% (inactive); to `O=C(Nc1ccc2sc3ccccc3c(=O)c2c1)c1ccccc1Cl`, 49.1% (active); to `O=[N+]([O-])c1ccc(F)cc1Oc1nc(-c2cccnc2)nc2ccccc12`, 62.5% (active).
Under `CCOCCCNc1nc(-c2ccccc2)nc2ccccc12` stands 13.5% (inactive).
Under `NC(=O)c1c(NC(=O)CSc2nnc(-c3ccco3)n2N)sc2c1CCCC2` stands 19.8% (inactive).
Turning to `O=C(Cn1nc(CNc2ccc(Cl)cc2)[n+]2c1CCCCC2)c1ccc(Cl)cc1`, the activation was 28.6% (inactive).
Under `COc1cccc(/C(C)=N/Nc2ncc(Cl)cc2Cl)c1` stands 53.5% (active); under `O=C(NC1CCCC1)C(=O)c1c[nH]c2ccccc12`, -1.15% (inactive); under `Cc1cc(C)nc(N/N=C/c2c(C)oc3ccccc23)n1`, 11.9% (inactive).
Regarding `O=c1c2c(nc3cc(-c4cccc(Cl)c4)[nH]n13)CCCC2`, the activation is 5.09% (inactive).
Consider `Cc1cccc(C(C)C)c1NC(=O)COC(=O)C1CC(=O)N(Cc2ccccc2)C1` (stereo unspecified), for which the activation was 3.03% (inactive).
Under `Cc1ccc(NC(=O)c2sc3nc(N)c(C#N)cc3c2N)cc1` stands 115% (active); under `O=S(=O)(NC1CC1)c1ccc2c3c(cccc13)CC2`, 1.23% (inactive).
Under `CCc1nnc(NC(=O)/C=C/c2ccc(C)o2)s1` stands 28.2% (inactive); under `Cc1ccc(S(=O)(=O)c2nc(NCCCn3ccnc3)sc2Cl)cc1`, 9.5% (inactive).
Under `Cc1ccc(CN(Cc2cccnc2)C(=S)Nc2cc(Cl)ccc2C)cc1` stands 2.1% (inactive); under `COc1ccc(Nc2nnc(C)c3ccccc23)cc1`, 102% (active); under `Cc1cccc(NS(=O)(=O)c2ccc([N+](=O)[O-])cc2)n1`, 1.34% (inactive).
`Cc1cccc(N=Nc2c(C)[nH]n(-c3ccccc3)c2=O)c1`: the activation was 40% (inactive).
To `CCOc1ccc(C(O)Cc2nc3ccccc3n2C)cc1` (stereo unspecified) belongs 118% (active); to `CC(Sc1nc(-c2ccccc2)cc(C(F)(F)F)n1)C(=O)Nc1ccc2c(c1)OCO2` (stereo unspecified), 5.04% (inactive); to `CCN1C(=O)C(C(=O)NC(C)c2ccccc2)C2CC1(C)Oc1ccccc12` (stereo unspecified), 2.9% (inactive).
Under `Clc1ccccc1SCc1nc2ccccc2[nH]1` stands -2.01% (inactive); under `COc1ccc(NC(=O)C2COc3ccccc3O2)cc1` (stereo unspecified), 1.18% (inactive); under `CC1(C)C2CCC13CS(=O)(=O)NC3C2` (stereo unspecified), 1.31% (inactive).
Under `Cc1ccc(C)c(N2CCN(C(=O)CCCn3c(=O)c4cccn4c4cccnc43)CC2)c1` stands 6.45% (inactive); under `CNC(=S)NNC(=O)c1oc2nc(-c3ccccc3)cc(-c3ccco3)c2c1N`, 15.9% (inactive).
As for `COc1ccc(OC)c(-c2csc(-c3cccs3)n2)c1`, the activation was 121% (active).
To `CCOc1ccc(S(=O)(=O)Nc2cccc(C(=O)NCC3(N4CCCCC4)CCCCC3)c2)cc1` belongs -2.77% (inactive); to `COc1ccc(-c2nn(-c3ccccc3)cc2/C=N/Nc2ccccn2)cc1OC`, 30.3% (inactive).
Under `CCOc1ccc(C2c3[nH]c4ccccc4c3CCN2Cc2cccn2-c2ncccn2)cc1` (stereo unspecified) stands 26.3% (inactive); under `N#CC1(NC(=O)COc2ccc3oc4ccccc4c3c2)CCCCC1`, 4.73% (inactive).
To `c1ccc(-c2cn3c(n2)CCc2ccc4cccnc4c2-3)cc1` belongs 64% (active).
Take `COc1cc(S(=O)(=O)N2CCN=C2c2ccccc2)ccc1Cl`: the activation is 1.21% (inactive).
On to `Cc1cc(NS(=O)(=O)c2ccc(NC(=S)NC(=O)c3ccc(F)cc3Cl)cc2)no1`, for which the activation was 17.3% (inactive).
In the case of `CCOc1ccc(NC(=O)CCS(=O)(=O)c2ccc3c(c2)CCCN3C(=O)CC)cc1`, the activation was 4.35% (inactive).
Under `COC(=O)/C(=C\Nc1ccccc1)NC(=O)c1ccc(Cl)cc1Cl` stands 1.34% (inactive); under `CC(=O)Nc1ccc(C(=O)Nc2nc(-c3cc(C)n(Cc4ccccc4)c3C)cs2)cc1`, 2.48% (inactive).
Under `COc1ccc(N(CC(=O)N/N=C/c2cccs2)S(=O)(=O)c2ccc(OC)c(OC)c2)cc1` stands 1.41% (inactive).
For the compound `CC1(C)CC(=O)C=C(NCCN2CCNCC2)C1`, the activation was 3.32% (inactive).
To `Cc1cc(NC(=O)CSc2nnc(-c3ccco3)n2N)no1` belongs 1.53% (inactive).
Under `CCOC(=O)c1c(C)[nH]c(C(=O)COc2ccc3c(c2)OCO3)c1C` stands 30.7% (inactive); under `CCC(C(=O)OC)n1cnc2c(oc3ccccc32)c1=O` (stereo unspecified), 2.16% (inactive).
To `COc1ccc(OC)c(/C=N/NC(=O)c2ccc[n+](CC(=O)c3ccccc3)c2)c1` belongs 12.9% (inactive); to `CNS(=O)(=O)c1ccc(C(=O)NCC(=O)NCCc2ccc3c(c2)OCCO3)cc1`, -1.1% (inactive); to `CCOC(=O)c1cc2c(=O)[nH]c(C(Cl)(Cl)Cl)nc2o1`, -0.93% (inactive).
With `S=c1[nH]nc(-c2cc(-c3ccsc3)n[nH]2)n1-c1ccccc1`, the activation was 84% (active).
To `CCCNC(=O)COc1coc(CN2CCN(Cc3ccccc3)CC2)cc1=O` belongs 1.71% (inactive); to `COc1ccc2nc(NC(=O)[C@@H]3CCCN3C(=O)c3cccs3)sc2c1`, 23.1% (inactive); to `O=C(/C=C(O)/C=C/c1ccc(O)cc1)/C=C/c1ccc(O)cc1`, -0.31% (inactive).
To `CCSc1nsc(NC(=O)Nc2ccccc2OC)n1` belongs -2.87% (inactive); to `Cc1ccc(C(=O)NNc2ncnc3ccccc23)cc1`, 19.4% (inactive); to `Cc1nc2ccccc2n1CC(=O)N/N=C/c1cccnc1`, 2.29% (inactive).
Under `NNc1nc2c(Cl)cccc2s1` stands 115% (active); under `COc1ccccc1-c1cc(C(=O)N2CCCCC2)no1`, 32.7% (inactive); under `Cc1cnc(C(=O)OCc2c(C)cc(C(C)(C)C)cc2C)cn1`, 3.96% (inactive).
Regarding `CCCCC(CC)CNCc1cccn1CCN1CCOCC1` (stereo unspecified), the activation was 1.27% (inactive).
Under `COc1cc2nc(Cl)nc(NCCO)c2cc1OC` stands -0.57% (inactive); under `O=C(COc1ccccc1)Nc1ccc(C(=O)N2CCCC2)cc1`, -2.51% (inactive); under `CN1C(=O)/C(=C\c2cc(Br)cs2)c2ccccc21`, 62.1% (active).
Under `CCc1nc(C)cn1S(=O)(=O)c1cc([N+](=O)[O-])ccc1Cl` stands -0.55% (inactive); under `O=C(Nc1cc(C(F)(F)F)ccc1Cl)C(=O)N1CCCCC1`, 4.43% (inactive); under `CC(=O)Nc1ccc(-c2nc3ccccc3o2)cc1`, 80.5% (active).
Turning to `Cc1cc2ncn(CCCCOc3ccccc3)c2cc1C`, the activation is -0.22% (inactive).
To `CC(=O)NCCC(=O)Nc1nc(-c2ccc3c(c2)OCCO3)cs1` belongs 40.4% (inactive); to `Cc1c(CN2CC[C@@H](N3CCN(c4ccccn4)CC3)[C@H](O)C2)[nH]c2ccc(F)cc12`, 2.27% (inactive); to `Cc1ccccc1NS(=O)(=O)CCCCC(Cl)(Cl)Cl`, -0.27% (inactive).
Under `O=C(Cc1ccccc1)N/N=C/c1ccc(Cl)cc1Cl` stands 1.3% (inactive).
To `CC(C)CC(=O)NC(=S)Nc1ccc(F)cc1F` belongs -1.68% (inactive).
For `Cc1ccc(-n2nc(C)c(/C=N/NC(=O)c3cccs3)c2Cl)cc1`, the activation is 11.5% (inactive).
To `CCCC(=O)N=c1sc2cccc(F)c2n1C` belongs 5.82% (inactive).
To `CCOC(=O)c1ccc(NC(=O)c2ccc(NC(=O)C3CCCO3)cc2)cc1` (stereo unspecified) belongs 3.91% (inactive).
Under `COc1ccccc1NC(=O)Nc1nnc(Cc2ccc(F)cc2)s1` stands 59.8% (active); under `Cc1cccc2cc(C#N)c(N3CCCC3)nc12`, 51.3% (active).
With `CSCCC(NC(=O)COc1ccccc1)C(=O)N(C)CC(=O)Nc1ccc(C)cc1` (stereo unspecified), the activation was 1.75% (inactive).
Under `FC(F)(F)c1cnc(Oc2ccccc2-c2nnc(-c3ccc(Cl)cc3)o2)c(Cl)c1` stands 1.03% (inactive); under `c1cnc(N2CCN(c3ccc4ccccc4n3)CC2)nc1`, 120% (active).
Consider `Cc1ccc(/C([O-])=C(/C(=S)NCc2ccco2)[n+]2ccccc2)cc1[N+](=O)[O-]`, for which the activation is 2.88% (inactive).
As for `NS(=O)(=O)c1ccc(-c2ccc(/C=C3\SC(=O)NC3=O)o2)cc1`, the activation was 125% (active).
Under `N#Cc1ccc(OCCN2C(=O)NC3(CCSC3)C2=O)cc1` (stereo unspecified) stands -2.11% (inactive); under `Cc1cc(C)nc(Nc2n[nH]c(-c3ccccc3N)n2)n1`, 67% (active); under `Nc1c(N(CCO)C(=O)C2CCCCC2)c(=O)[nH]c(=O)n1Cc1ccccc1`, 0.25% (inactive).
To `CCC(C)NC(=O)C1CCC(=O)N1Cc1ccc(C)cc1` (stereo unspecified) belongs 4.04% (inactive).
To `Cc1cc(C(=O)Nc2nnc(C3CC3)s2)c(C)s1` belongs 23.6% (inactive); to `Cc1cc(Nc2ccc(Br)cc2F)n2ncnc2n1`, 7.31% (inactive); to `Cc1nc2ccccc2c(=O)n1NC(=O)c1ccccc1`, -1.87% (inactive).
For the compound `COc1ccccc1-c1sc2ccccc2c1-c1ccc(C(C)=O)cc1`, the activation is 42.1% (inactive).
To `Cc1cc2oc3ccc(NCCC4CCCN4C)cc3c(=O)c2cc1C` (stereo unspecified) belongs 2.97% (inactive); to `Cc1[nH]nc(SCC(=O)NCC(C)C)c1[N+](=O)[O-]`, -0.18% (inactive).
To `Cc1[nH]n(C(N)=S)c(=O)c1N=Nc1ccc(Cl)cc1Cl` belongs 55.6% (active); to `COc1cccc(NC(=O)COc2cc(C)cc3oc(=O)cc(C)c23)c1`, 12.3% (inactive); to `COc1ccc(OC)c(NC(=O)CC(Cc2ccccc2OC)C(=O)O)c1` (stereo unspecified), -3.53% (inactive).
Under `COC(=O)c1ccc(NC(=O)CSc2nc(N)c(NC(=O)c3ccc(Br)o3)c(=O)[nH]2)cc1` stands -1.66% (inactive); under `COCc1cc(C)nc(Nc2cc(C)ccc2C)c1C#N`, 52.2% (active).
Turning to `Cc1cc(C)nc(SCc2cn3c(C)cc(C)nc3n2)n1`, the activation is 7.09% (inactive).

The values are drawn from PubChem BioAssay AID2796 (The Scripps Research Institute Molecular Screening Center, 2010).
